Source: PubChem BioAssay (National Center for Advancing Translational Sciences (NCATS))
Compounds with a hit are over-represented: about 12% of the library has one in this group of screens.
Sm TGR inh: blocks Schistosoma mansoni thioredoxin glutathione reductase; Potency, µM (doses to about 114 µM), actives largely listed as inhibitors; purified TGR, DTNB reduction, TNB absorbance 405 nm; AID 485364; Q962Y6; 360,000 compounds, 3% hits; note: nearly all actives have a fitted effect of over 60% in size
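First, TGR (20 nM dispensed) and NADPH were mixed with compound. Second, a 15 min room-temperature incubation followed. Third, further NADPH and then DTNB were added to start the reaction. Finally, TNB absorbance was monitored kinetically.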
AmpC inh no detg: inhibitors of E. coli AmpC beta-lactamase without detergent; AmpC nitrocefin hydrolysis, absorbance 480 nm, 0.0001% Triton; Potency, µM (doses to about 57.1 µM), actives largely listed as inhibitors; 330,000 compounds, 0.52% hits; note: nearly all actives have a fitted effect of over 20% in size
Target sequence (P00811 whole entry, looked up): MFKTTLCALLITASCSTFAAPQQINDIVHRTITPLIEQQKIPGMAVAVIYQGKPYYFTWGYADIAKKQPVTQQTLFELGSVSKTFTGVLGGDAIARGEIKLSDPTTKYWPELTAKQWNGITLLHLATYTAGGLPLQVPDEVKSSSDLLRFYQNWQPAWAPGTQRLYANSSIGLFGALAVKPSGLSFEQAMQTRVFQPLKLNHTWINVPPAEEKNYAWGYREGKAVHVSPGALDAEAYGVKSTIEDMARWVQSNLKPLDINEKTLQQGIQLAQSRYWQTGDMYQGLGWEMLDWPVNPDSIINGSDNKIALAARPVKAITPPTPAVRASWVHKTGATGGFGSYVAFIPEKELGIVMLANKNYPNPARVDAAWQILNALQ
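20 mM phosphate pH 7.0 + 0.01% (detergent screen) or 0.0001% Triton X-100; 5.3 nM AmpC reagent; cpd preinc 15 min RT; nitrocefin (800 uM stock) to start; A480 q20 s × 4 min; Activity was normalised to no-enzyme and no-compound control wells.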
Pf growth 96h: inhibits malaria parasite growth, 96 h; Potency, µM (highest dose often 28.7 µM), most hits filed as inhibitors; P. falciparum luciferase reporter growth, 96 h; 320,000 compounds, 6.9% hits
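Plates of compound plus infected erythrocytes (2% hematocrit, 0.05% parasitemia final) incubate 96 hours, 37 C, 5% CO2. Detection reagent added; reduced luminescence from the parasites' luciferase reporter flags inhibition.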
Pf growth 48h: inhibits P. falciparum growth in the first generation, 48 h. P. falciparum luciferase growth in erythrocytes, 48 h. Potency, µM (doses to about 28.7 µM), usual class: inhibitors. 310,000 compounds, 5.9% hits
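Luminescence readout; reporter = integrated firefly luciferase in P. falciparum. RBC culture at 2% hematocrit, 0.1% parasitemia final, 37 C/5% CO2; decreased signal taken as growth inhibition.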
SARS PLpro yeast: SARS-CoV PLP inhibition in yeast; Potency, µM (titrated, usually from 32.9 µM), hits mostly activators; AID 485353; 330,000 compounds, 0.19% hits; S. cerevisiae expressing SARS-CoV PLpro, growth rescue; calls by dose curve; note: nearly all actives have a fitted effect of over 55% in size
AmpC detergent: inhibitors of E. coli AmpC beta-lactamase with detergent; 370,000 compounds, 0.041% hits; Potency, µM (series often up to 114 µM), usual class: inhibitors; AmpC hydrolysis of nitrocefin, absorbance 480 nm, 0.01% Triton; P00811; note: nearly all actives have a fitted effect of over 25% in size
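20 mM phosphate pH 7.0 + 0.01% (detergent screen) or 0.0001% Triton X-100; 5.3 nM AmpC reagent; cpd preinc 15 min RT; nitrocefin (800 uM stock) to start; A480 q20 s × 4 min; Activity was normalised to no-enzyme and no-compound control wells.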
Hits are given with their value; i = inactive; ? = inconclusive; nt = not tested or not shown; [ ] = remark or other dose. Unless noted, calls come from the whole dose curve; as a rule, active = well fitted curve in the direction sought with a large enough effect; inconclusive = small, poorly fitted or top-dose-only effect, or another doubt; inactive = no such curve, though single readings can be large; an effect the other way counts as inactive or inconclusive.

SMILES	Sm TGR inh	AmpC inh no detg	Pf growth 96h	Pf growth 48h	SARS PLpro yeast	AmpC detergent
O=C(NCc1cccnc1)c1ccc2c(c1)C(=O)N(Cc1ccccc1)C2=O	i	i	4.1µM	i	i	i
Cc1ccc(N2CC(NC(=O)C3CCCC3)CC2=O)cc1C (stereo not drawn)	i	nt	nt	nt	nt	i
CC(C)c1cc(Nc2cccc(O)c2)cc(C(C)C)c1O	8.9µM	i	12µM	?	i	i
COCc1ccc(CN2CCC(C(=O)Nc3cccc(-c4cscn4)c3)CC2)o1	i	i	i	i	i	i
COc1ccc(C(=O)Nc2cnc3ccccn3c2=O)cc1	i	i	?	i	i	i
COc1ccc2cc(C3CC(c4ccco4)=NN3S(C)(=O)=O)c(Cl)nc2c1 (stereo not drawn)	6.3µM	i	?	i	i	i
CN(C)S(=O)(=O)Oc1cc(Cl)ccc1C(=O)Nc1ccc(F)cc1F	i	i	?	?	i	i
COc1cc(O)c(C(CCN2CCOCC2)c2ccc(N(C)C)cc2)c(OC)c1 (stereo not drawn)	?	i	7.4µM	4.7µM	i	i
O=C(CN1CCN(c2ccccn2)CC1)Nc1ccccc1Br	i	i	?	5.2µM	i	i
C[N+]1(CC(COCc2ccccc2)OC(=O)Cc2ccccc2)CCOCC1 (stereo not drawn)	i	i	?	13.1µM	i	?
CC(C)CC1(C)NC(=O)N(CC(=O)Nc2cccc(S(=O)(=O)N(C)c3ccccc3)c2)C1=O (stereo not drawn)	i	i	i	i	i	i
CCS(=O)(=O)N1CCc2cc(C(=O)Nc3ccc(OC)c(Cl)c3)ccc21	i	nt	nt	nt	nt	i
C[n+]1cc(-c2ccccc2)n2c1CCCCC2	i	i	1.65µM	?	i	?
COc1cc([C@@H]2CC=C(C(=O)O)[C@H](c3ccc(F)cc3)N2S(=O)(=O)c2ccc(C)cc2)cc(OC)c1OC	i	i	1.9µM	3.3µM	i	i
COc1ccc(NC(=O)c2cc(S(=O)(=O)N3CCCCC3)c[nH]2)cc1	i	i	i	?	i	?
COc1ccc(-c2sc3ccc(-c4ccc5c(c4)OCO5)cc3c2-c2ccc(OC)nc2)cc1	nt	i	nt	nt	i	nt
CN1C(=O)/C(=C2\SC(=S)N(NC(=O)c3cccnc3)C2=O)c2ccccc21	i	i	2.94µM	i	i	i
CSc1ccccc1C(=O)C1CCCN(C(=O)c2cc(C(C)C)no2)C1 (stereo not drawn)	22µM	i	i	i	i	i
COc1ccccc1NS(=O)(=O)c1ccc2nc(CCl)[nH]c2c1	35µM	i	i	i	i	i
COc1cccc(NC(=O)CSc2nnc(-c3ccco3)c(-c3ccco3)n2)c1	2.82µM	i	i	i	i	i
COc1ccc(C(=O)Nc2oc(-c3ccccc3)c(-c3ccccc3)c2C#N)cc1	i	8.9µM	i	i	i	i
Cc1ccccc1Nc1nc(CSc2nnc(-c3ccoc3C)n2C)cs1	35.5µM	i	i	i	i	i
CCCCn1c(/C=N/Nc2nc3ccccc3[nH]2)nc2ccccc21	i	i	?	1.85µM	i	i
Cc1ccccc1OCC(=O)N1CCCCCCC1	i	i	?	i	i	i
NCCSC1CC(=O)N(Cc2ccc(F)cc2)C1=O (stereo not drawn)	7.94µM	i	?	i[5.75 µM]	i	i
SMILES	Sm TGR inh	AmpC inh no detg	Pf growth 96h	Pf growth 48h	SARS PLpro yeast	AmpC detergent
Cc1ccc2c(=O)cc(C(=O)N(Cc3ccccc3Cl)C3CCS(=O)(=O)C3)oc2c1 (stereo not drawn)	i	nt	nt	nt	nt	i
O=C(NC1CCCCC1)c1cccc(N2C(=O)CCC2=O)c1	i	i	i	i	i	i
O=S(=O)(c1ccccc1)c1nc(-c2ccc(Cl)cc2Cl)oc1N1CCCCCC1	i	nt	nt	nt	nt	i
COc1cc(OC)cc(-c2nnc(SCC(=O)N3CCC(C)CC3)o2)c1	i	nt	nt	nt	nt	i
Cc1ccccc1S(=O)(=O)Cc1ccc(C(=O)NCCN(Cc2ccccc2)C(C)C)o1	i	i	i	5.2µM	i	i
CCS(=O)(=O)c1ncc(Cl)c(C(=O)Nc2ccccc2OC)n1	i	i	i	i	i	i
COC(=O)CCC(=O)OC1(C)C(=O)C2=CN(C(CO)CO)C(c3ccc(OC)cc3)=CC2=C(Br)C1=O (stereo not drawn)	?	i	?	?	i	i
CC1CCc2nn(CC(=O)Nc3ccccc3Cl)cc2C1 (stereo not drawn)	i	nt	nt	nt	nt	i
O=S(=O)(c1ccc(Cl)cc1)c1nc(-c2ccccc2Br)oc1NCc1ccccc1	i	nt	nt	nt	nt	i
NS(=O)(=O)c1ccc(N2N=C(c3ccccc3)CC2c2cccc(F)c2)cc1 (stereo not drawn)	i	i	?	?	i	?
O=C(Oc1ccc2c(c1)OCO2)c1cc2c(s1)CCC2	i	15.8µM	?	?	i	i
C[n+]1ccc(/C=C/c2ccccc2O)c2ccccc21	i	i	?	10µM	i	i
COC(=O)c1ccc(C2C(C#N)=C(N)Oc3cc(N)ccc32)cc1 (stereo not drawn)	i	i	12µM	i	?	i
CC[N+](C)(C)CCN(Cc1ccc(Cl)cc1)c1ccccn1	i	i	2.62µM	nt	i	i
CC1(C)CC(=O)C(C=Nc2ccc(O)c(N=CC3=C(O)CC(C)(C)CC3=O)c2)=C(O)C1	i	i	?	10µM	i	i
CNC(=O)COC(=O)/C=C/c1ccco1	25µM	i	i	i	i	i
Cc1ccc2ccc3cc(C(=O)N4CCN(c5ccccc5)CC4)nc3c2[nH]1	i	nt	nt	nt	nt	i
CCN1c2ccccc2-c2nc3ccccc3n2C1c1ccccn1 (stereo not drawn)	i	i	?	?	i	i
CN1/C(=C\C(=O)C[n+]2cccc(Br)c2)C(C)(C)c2ccccc21	i	i	14.7µM	2.33µM	i	i
C=CCNc1nc(Nc2ccc(-c3nc4ccccc4o3)cc2)nc(N2CCOCC2)n1	i	i	4.7µM	nt	i	i
CCOC(=O)c1c(C)nc2c(C#N)cnn2c1C	i	i	i	i	i	i
CN=c1nc(-c2ccccc2)n(-c2ccccc2)s1	1.12µM	i	i	i	nt	i
CCSc1nnc(-c2ccccc2NC(=O)CC)c(=O)[nH]1	i	i	4.7µM	i	i	i
Cc1c(-c2nnc(SCC(=O)Nc3ccccc3F)o2)nnn1-c1ccc(F)cc1	i	nt	nt	nt	nt	i
Cc1cc2c(cc3c(SCc4ccccc4Cl)nnc(C)n32)o1	i	nt	nt	nt	nt	i
S=C(Nc1ccccc1Cl)Nc1ccc(Cl)cc1Cl	25µM	i	?	i	i	i
O=c1[nH]c2cc3c(cc2cc1C(c1nnnn1CC1CCCO1)N1CCCC1)OCO3 (stereo not drawn)	i	i	?	i	i	i
